From PubChem BioAssay
Rows were chosen to be rich in hits. Some 10% of all compounds tested hit in one or more screens of this group.
HEK cytotox – Cytotoxic Profiling in HEK 293 Cell Line of Diverse Libraries Using Quantitative High-Throughput Screening; HEK 293 viability, ATP luminescence (CellTiter-Glo), 48-72 h; 94,000 tested, 6.6% active; Potency, µM (titrated, usually from 115 µM), hits mostly inhibitors; note: nearly all actives have a fitted effect of over 60% in size
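HEK 293 seeded at 250 cells/well receive compound via pintool. After 48 or 72 hr at 37 degree Celsius, 5% CO2 and 95% humidity, CellTiter-Glo is dispensed and luminescence read following 10 min at room temperature.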
NPR1 antag – Natriuretic polypeptide receptor (hNpr1) antagonism - Primary qHTS; Potency, µM (series often up to 46.3 µM), usual class: inhibitors; AID 1347048, 2019; Atrial natriuretic peptide receptor 1 (Homo sapiens), P16066; HEK293 hNpr1 GloSensor cGMP, ANP-stimulated luminescence; 76,000 tested, 1.6% active; calls by dose curve; note: nearly all actives have a fitted effect of over 60% in size
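HEK293 cells stably expressing human Npr1 and cGMP GloSensor pGS-40F, loaded 2 h with 2% GloSensor reagent, given compound 30 min at room temperature. Luminescence read before and 20 min after 0.1 nM hNppA.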
FLuc inh – Firefly luciferase inhibition profiling of diverse chemical library using quantitative high-throughput screening | Potency, µM (series often up to 115 µM), usual class: inhibitors | 76,000 tested, 2.5% active | Luciferin 4-monooxygenase (Photinus pyralis), P08659 | AID 1347043, 2019 | purified P. pyralis luciferase, luminescence, biochemical; note: nearly all actives have a fitted effect of over 65% in size
Target sequence (P08659 whole entry, looked up): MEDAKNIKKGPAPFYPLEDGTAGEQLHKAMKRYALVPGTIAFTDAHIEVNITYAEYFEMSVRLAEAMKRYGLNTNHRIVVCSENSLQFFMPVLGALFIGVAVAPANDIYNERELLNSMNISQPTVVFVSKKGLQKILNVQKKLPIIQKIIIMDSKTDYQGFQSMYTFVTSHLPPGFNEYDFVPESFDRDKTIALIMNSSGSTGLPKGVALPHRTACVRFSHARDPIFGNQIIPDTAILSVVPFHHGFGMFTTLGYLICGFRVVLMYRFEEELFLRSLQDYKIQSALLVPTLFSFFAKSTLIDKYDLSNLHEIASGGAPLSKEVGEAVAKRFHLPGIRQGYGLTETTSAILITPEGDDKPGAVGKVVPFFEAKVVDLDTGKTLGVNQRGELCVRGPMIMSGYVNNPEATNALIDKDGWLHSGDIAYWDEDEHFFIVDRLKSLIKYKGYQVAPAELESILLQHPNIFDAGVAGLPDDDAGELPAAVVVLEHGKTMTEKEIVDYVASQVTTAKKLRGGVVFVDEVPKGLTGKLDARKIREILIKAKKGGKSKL
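Purified 10nM P. pyralis luciferase with 10uM D-luciferin and 10uM ATP in 50mM Tris acetate pH 7.5, 10mM Mg acetate, 0.01% Tween-20, 0.05% BSA. qHTS titration; luminescence read by CCD imager.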
NIH3T3 tox – Cytotoxic Profiling in NIH 3T3 Cell Line of Diverse Libraries Using Quantitative High-Throughput Screening | 94,000 tested, 4.3% active | NIH 3T3 viability, CellTiter-Glo ATP luminescence, 48-72 h | AID 1345082, 2018 | Potency, µM (doses to about 96.7 µM), most hits filed as inhibitors; note: nearly all actives have a fitted effect of over 55% in size
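Cytotoxicity is measured as loss of cellular ATP: NIH 3T3 cells (400/well) are exposed to compound for 48 or 72 hr at 37 °C, then CellTiter-Glo luminescence is imaged after 10 min at room temperature.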
GPT2 inh – Primary qHTS assay for inhibitors of Glutamate pyruvate transaminase 2 (GPT2) | Alanine aminotransferase 2 (Homo sapiens), Q8TD30 | Recombinant GPT2, coupled pyruvate oxidase/HRP Amplex Red fluorescence | Potency, µM (highest dose often 57.7 µM), actives largely listed as inhibitors | 100,000 tested, 0.25% active | AID 1671188, 2021; note: nearly all actives have a fitted effect of over 60% in size
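Fluorescence read-out: pyruvate from GPT2 turnover coupled to pyruvate oxidase, HRP and Amplex Red (0.2mM ThPP, 0.2U/mL PO and HRP, 50uM Amplex final). Substrates 250uM a-KG, 2mM L-alanine; enzyme 10ng/uL; 30 min RT.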
A number is an active result; - = inactive; ? = inconclusive; . = not tested or not shown; ! = not active in a repeat. Unless noted, calls come from the whole dose curve; as a rule, active = well fitted curve in the direction sought with a large enough effect; inconclusive = small, poorly fitted or top-dose-only effect, or another doubt; inactive = no such curve, though single readings can be large; an effect the other way counts as inactive or inconclusive.

SMILES | HEK cytotox | NPR1 antag | FLuc inh | NIH3T3 tox | GPT2 inh
O=C(C1CCC1)N1CCC2(CC1)CC(Cc1nc(C3CC3)no1)CCO2 (centres undefined) | ? | - | - | ? | -
O=C(C1CCC1)N1CCCC(n2cc(-c3nc(-c4ccccc4)no3)nn2)C1 (centres undefined) | ? | ? | 39.8µM | ? | -
CC1=C[C@@H](CNCc2ccncc2)[C@H](C(C)C)C[C@H]1Cc1nnc(-c2ccc(C)cc2)o1 | ? | ? | - | ? | -
O=C(Nc1cc(C2CC2)nn1-c1ccccc1)c1ccccc1Cl | - | . | . | - | -
CCOc1ccccc1C(=O)N1CCC2(CC1)NC(=O)N(Cc1ccccc1)C2=O | - | - | - | - | -
NC(=O)CNC(=O)c1cc2c(s1)CCN(C(=O)c1ccc(Cl)cc1)C2 | - | - | - | - | ?
COc1ccc(-c2cnc3[nH]cc(CC(=O)NC4CCC(O)CC4)c3c2)cc1 (centres undefined) | ? | - | - | 25µM | ?
COc1ccc(S(=O)(=O)N2CC(=O)N(CC3CC3)C3(CCCCC3)C2)cc1 | ? | . | . | 35µM | -
COc1ccc(-c2[nH]nc3ncc(-c4cccc(F)c4)nc23)c(C)c1 | ? | - | - | ? | -
Cn1ccc2c(C(=O)NCCc3cnc[nH]3)nc(-c3cnn(Cc4ccccc4)c3)cc21 | ? | - | - | 79µM | -
CCOC(=O)[C@H]1C[C@]2(CCCCN(CCO)C2=O)N(C(=O)C(CC)CC)[C@H]1c1ccco1 | ? | . | . | - | .
CCc1ccc(N2CC(c3noc(-c4ccc(N(C)C)cc4)n3)CC2=O)cc1 (centres undefined) | - | - | - | - | ?
COc1ccc(CNC(=O)C2CCCN(c3nccc(Nc4ccc(OC)cc4)n3)C2)cc1 (centres undefined) | 28.2µM | . | . | ? | -
CCc1[nH]c2c(CNC(=O)c3cnc(C)nc3)cc(C)cc2c1C | - | - | - | ? | -
O=C(NCCc1ccc(F)cc1)C1CCCN(Cc2cccc(-c3cccs3)c2)C1 (centres undefined) | 28.2µM! | . | . | ? | .
CCOCCOC1CCN(C(=O)c2cc(-c3cccc(OC)c3)n[nH]2)CC1 | - | - | 25µM | - | ?
O=C1NC2(CCCN(C(=O)c3ccc4c(c3)OCO4)C2)COc2ccccc21 (centres undefined) | 40µM | - | - | ? | -
CN(C)c1ccc2nnc(-c3cc(C(=O)NCCc4ccccn4)ccn3)n2n1 | - | - | - | ? | -
O=C(NC1CCN(Cc2ccc(-c3ccsc3)cc2)C1)c1ccccc1Cl (centres undefined) | 45µM | . | . | ? | -
CNC(C)c1ccc(Oc2ccccc2)cc1 (centres undefined) | 100µM | . | . | 79µM | -
COc1cccc(C(=O)N2CCC(n3cc(-c4nc(-c5ccccc5)no4)nn3)C2)c1 (centres undefined) | ? | 11µM | ? | ? | -
COCC(=O)N1CC[C@H](c2nc3ccc(C(F)(F)F)cc3[nH]2)C1 | - | - | - | - | -
O=[N+]([O-])c1cccc(-c2noc([C@@H]3Cc4nc[nH]c4CN3Cc3cccs3)n2)c1 | ? | ? | - | 79µM | -
COc1ccc(C(CC(=O)N2CCCC2)c2c[nH]c3ccccc23)cc1 (centres undefined) | ? | - | ? | - | -
CCS(=O)(=O)N1CCC(N2CCCC(C(=O)NCCc3ccccc3)C2)CC1 (centres undefined) | - | - | - | - | -
O=C1NC(=NC2CCCCC2)C2(CCN(Cc3ccc(F)cc3)C2)N1c1cccnc1 (centres undefined) | - | . | . | 40µM | -
Cc1nnc(-c2cc(-c3cccc(F)c3)ccn2)n1CCN1CCOCC1 | ? | - | - | 22.4µM | -
